# Test results from publication PMC9911399, “Two distinct binding modes provide the RNA-binding protein RbFox with extraordinary sequence specificity”.
# Substitutions are numbered along the chain they refer to; changes in the protein carry UniProt numbers. Over roughly 16,000 sequences, “ka relative to ugcaugu” has its median near 0.0091; the highest 2% begin near 0.032. The list comes from a sample in which the highest values are over-represented; it also holds similar and randomly drawn sequences.
# T1: RBFOX1 RRM (Homo sapiens, UniProt Q9NWB1 109-208)
# T1 sequence: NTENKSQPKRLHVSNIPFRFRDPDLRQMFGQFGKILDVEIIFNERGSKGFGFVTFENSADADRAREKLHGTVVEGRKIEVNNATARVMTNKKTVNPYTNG
# B1: CUAAUAC (DNA:RNA)
# RNA: GGGAGACCGGAAUUCAGAUUGUCCCUAAUACUUAAAUCCCGUCGUAGCCACCA
# DNA 1: CAATCTGAATTCCGGTCTCCC
# DNA 2: TGGTGGCTACGACGGGATT
# B2: UUAAUCA (DNA:RNA)
# RNA: B1 RNA with C25U, A30C, C31A
# DNA 1: CAATCTGAATTCCGGTCTCCC
# DNA 2: TGGTGGCTACGACGGGATT
# B3: UUUGCUU (DNA:RNA)
# RNA: B1 RNA with C25U, A27U, A28G, U29C, A30U, C31U
# DNA 1: CAATCTGAATTCCGGTCTCCC
# DNA 2: TGGTGGCTACGACGGGATT
# B4: CCAAUGG (DNA:RNA)
# RNA: B1 RNA with U26C, A30G, C31G
# DNA 1: CAATCTGAATTCCGGTCTCCC
# DNA 2: TGGTGGCTACGACGGGATT
# B5: UACCAUC (DNA:RNA)
# RNA: B1 RNA with C25U, U26A, A27C, A28C, U29A, A30U
# DNA 1: CAATCTGAATTCCGGTCTCCC
# DNA 2: TGGTGGCTACGACGGGATT
# B6: CAGGAGG (DNA:RNA)
# RNA: B1 RNA with U26A, A27G, A28G, U29A, A30G, C31G
# DNA 1: CAATCTGAATTCCGGTCTCCC
# DNA 2: TGGTGGCTACGACGGGATT
# B7: GGAUGGG (DNA:RNA)
# RNA: B1 RNA with C25G, U26G, A28U, U29G, A30G, C31G
# DNA 1: CAATCTGAATTCCGGTCTCCC
# DNA 2: TGGTGGCTACGACGGGATT
# B8: GGAUGGC (DNA:RNA)
# RNA: B1 RNA with C25G, U26G, A28U, U29G, A30G
# DNA 1: CAATCTGAATTCCGGTCTCCC
# DNA 2: TGGTGGCTACGACGGGATT
# B9: GGCAUGG (DNA:RNA)
# RNA: B1 RNA with C25G, U26G, A27C, A30G, C31G
# DNA 1: CAATCTGAATTCCGGTCTCCC
# DNA 2: TGGTGGCTACGACGGGATT
# B10: GCAUAGC (DNA:RNA)
# RNA: B1 RNA with C25G, U26C, A28U, U29A, A30G
# DNA 1: CAATCTGAATTCCGGTCTCCC
# DNA 2: TGGTGGCTACGACGGGATT
# B11: GCAUGGU (DNA:RNA)
# RNA: B1 RNA with C25G, U26C, A28U, U29G, A30G, C31U
# DNA 1: CAATCTGAATTCCGGTCTCCC
# DNA 2: TGGTGGCTACGACGGGATT
# B12: GUAUGGG (DNA:RNA)
# RNA: B1 RNA with C25G, A28U, U29G, A30G, C31G
# DNA 1: CAATCTGAATTCCGGTCTCCC
# DNA 2: TGGTGGCTACGACGGGATT
# B13: GUCAUGG (DNA:RNA)
# RNA: B1 RNA with C25G, A27C, A30G, C31G
# DNA 1: CAATCTGAATTCCGGTCTCCC
# DNA 2: TGGTGGCTACGACGGGATT
# B14: GUAUGGU (DNA:RNA)
# RNA: B1 RNA with C25G, A28U, U29G, A30G, C31U
# DNA 1: CAATCTGAATTCCGGTCTCCC
# DNA 2: TGGTGGCTACGACGGGATT
# B15: GCAUGGC (DNA:RNA)
# RNA: B1 RNA with C25G, U26C, A28U, U29G, A30G
# DNA 1: CAATCTGAATTCCGGTCTCCC
# DNA 2: TGGTGGCTACGACGGGATT
# B16: GCAUGGG (DNA:RNA)
# RNA: B1 RNA with C25G, U26C, A28U, U29G, A30G, C31G
# DNA 1: CAATCTGAATTCCGGTCTCCC
# DNA 2: TGGTGGCTACGACGGGATT
# B17: GGAAUGG (DNA:RNA)
# RNA: B1 RNA with C25G, U26G, A30G, C31G
# DNA 1: CAATCTGAATTCCGGTCTCCC
# DNA 2: TGGTGGCTACGACGGGATT
# B18: GCAUCGU (DNA:RNA)
# RNA: B1 RNA with C25G, U26C, A28U, U29C, A30G, C31U
# DNA 1: CAATCTGAATTCCGGTCTCCC
# DNA 2: TGGTGGCTACGACGGGATT
# B19: GUGUAAG (DNA:RNA)
# RNA: B1 RNA with C25G, A27G, A28U, U29A, C31G
# DNA 1: CAATCTGAATTCCGGTCTCCC
# DNA 2: TGGTGGCTACGACGGGATT
# B20: UAGUACG (DNA:RNA)
# RNA: GGGAGACCGGAAUUCAGAUUGUCCUAGUACGUUAAAUCCCGUCGUAGCCACCA
# DNA 1: CAATCTGAATTCCGGTCTCCC
# DNA 2: TGGTGGCTACGACGGGATT
# Target: T1, RBFOX1 RRM
# Assay: EMSA; HiTS-Eq, 1 nM pool, 10 min; buffer printed only for the single-RNA assays: 10 mM Tris pH 7.5, 150 mM NaCl, 3.4 mM EDTA, 0.001% NP-40, 30 C
# Details: tags: His6 N-terminal (pET28a); label: 5' 32P
# Outline: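 A pool of RNA with 7 randomized nucleotides, 5′-radiolabelled and with DNA-annealed flanks, was equilibrated at 1 nM for 10 min in 50 µL with purified RbFox RRM, wild type or mutant, across increasing protein concentrations. Free RNA was separated by 8% native PAGE, excised, reverse-transcribed, barcoded by PCR and sequenced. Relative association constants were obtained from read-count changes of each RNA species versus the control reaction and normalised to the cognate motif.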
row,Binder,binding signal
1,B1,0.00176 KA relative to UGCAUGU
2,B2,0.00562 KA relative to UGCAUGU
3,B3,0.0228 KA relative to UGCAUGU
4,B4,0.00975 KA relative to UGCAUGU
5,B5,0.000341 KA relative to UGCAUGU
6,B6,0.00882 KA relative to UGCAUGU
7,B7,0.0169 KA relative to UGCAUGU
8,B8,0.0116 KA relative to UGCAUGU
9,B9,0.104 KA relative to UGCAUGU
10,B10,0.0095 KA relative to UGCAUGU
11,B11,0.558 KA relative to UGCAUGU
12,B12,0.00944 KA relative to UGCAUGU
13,B13,0.0107 KA relative to UGCAUGU
14,B14,0.0104 KA relative to UGCAUGU
15,B15,0.43 KA relative to UGCAUGU
16,B16,0.0735 KA relative to UGCAUGU
17,B17,0.0293 KA relative to UGCAUGU
18,B18,0.0157 KA relative to UGCAUGU
19,B19,0.0113 KA relative to UGCAUGU
20,B20,0.0135 KA relative to UGCAUGU
